Some test systems named below: PRP4; QSK; RAF1; RET; RIOK1; RIOK2; RIOK3; RIPK1; RIPK2.
Conditions in all cases: concentration: 1 μM, replicates: in singlicate; n = 1
A further assay concerns T1, PYK2.
T1 construct: gene PTK2B

Molecules are shown by their SMILES.

Results on 18 molecules are retold here after paper PMC5540273 (PLoS ONE, 2017).
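Note: KINOMEscan kinase panel screen.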

Take `CCn1c(-c2c(N)noc2C)nc2cnccc21` [SB-737856]: the “%Inh” value in the assay with PRP4 amounted to 11%; with PYK2 it was 2%; in the assay on QSK, 20%; in the assay with RAF1, 23%; with RET, 0%; in the assay with RIOK1 it was 11%. Also, the “%Inh” value with RIOK2 worked out at 0%; in the assay with RIOK3, 7%; with RIPK1 it was 0%; in the assay with RIPK2, 0%.

Turning to `O=C(Nc1n[nH]c2cc(-c3ccsc3)ccc12)C1CC1` [SB-732932], the “%Inh” value in the assay on PRP4 amounted to 15%; in the assay on PYK2, 11%; with QSK, 26%; in the assay with RAF1, 0%; in the assay with RET, 0%; in the assay on RIOK1, 83%. The “%Inh” value with RIOK2 came out at 16%; in the assay with RIOK3, 0%; in the assay with RIPK1, 56%; in the assay on RIPK2 it was 0%.

As to `COc1ccc(Nc2nccc(N3CCC(NC(=O)C(C)c4ccc(Cl)cc4)CC3)n2)cc1` (stereo not drawn) [GSK1379812], the “%Inh” value in the assay with PRP4 is 18%; with PYK2, 0%; in the assay with QSK, 0%; with RAF1 it was 60%; in the assay with RET, 38%; in the assay with RIOK1, 24%. Also, the “%Inh” value with RIOK2 is 0%; in the assay with RIOK3, 31%; in the assay with RIPK1, 22%; in the assay on RIPK2 it was 10%.

With `Cc1ccccc1-c1cc(-c2c[nH]nc2-c2ccccn2)ccn1` [GW680061], the “%Inh” value with PRP4 came to 27%; in the assay with PYK2, 0%; in the assay with QSK, 0%; with RAF1 it was 15%; in the assay on RET it was 0%; in the assay with RIOK1, 20%. In addition, the “%Inh” value in the assay with RIOK2 came to 19%; in the assay on RIOK3, 0%; in the assay on RIPK1, 0%; in the assay with RIPK2, 2%.

With `CC(=O)c1c(C)c2cnc(Nc3ccc(N4CCNCC4)cn3)nc2n(C2CCCC2)c1=O`, the “%Inh” value with PRP4, in the assay with PYK2, in the assay with QSK, in the assay on RAF1, in the assay on RET and in the assay with RIOK1 was 0% throughout. Also, the “%Inh” value in the assay with RIOK2, in the assay on RIOK3, with RIPK1 and in the assay on RIPK2 was 0% each time.

Regarding `COc1ccc(CSc2nnc(-c3ccc4c(c3)CCO4)o2)cc1`, the “%Inh” value in the assay with PRP4 was determined as 16%; in the assay on PYK2, 0%; in the assay with QSK, 0%; in the assay on RAF1, 0%; with RET, 0%; with RIOK1, 0%. The “%Inh” value in the assay with RIOK2 is given as 0%; in the assay on RIOK3, 21%; in the assay with RIPK1, 0%; in the assay with RIPK2, 0%.

Regarding `Fc1ccc(-c2nn3cccc(F)c3c2-c2ccncc2)cc1` [GW475620], the “%Inh” value in the assay on PRP4 came to 29%; in the assay with PYK2 it was 0%; in the assay with QSK it was 0%; in the assay on RAF1, 17%; in the assay with RET, 98%; in the assay on RIOK1, 30%. Further, the “%Inh” value in the assay with RIOK2 is on record as 7%; in the assay on RIOK3, 39%; with RIPK1, 0%; with RIPK2, 27%.

For the molecule `O=C1NC(=O)C(c2ccc(Cl)cc2)=C1Nc1cccc(Cl)c1` [SB-317651], the “%Inh” value in the assay with PRP4 is 0%; in the assay on PYK2 it was 0%; with QSK, 1%; with RAF1, 22%; in the assay with RET, 8%; in the assay with RIOK1, 40%. For the same molecule, the “%Inh” value in the assay on RIOK2 is given as 0%; with RIOK3 it was 22%; in the assay with RIPK1, 0%; in the assay with RIPK2 it was 0%.

For `O=C(Nc1n[nH]c2nc(-c3cccs3)c(Br)cc12)C1CCCC1` [SB-743341], the “%Inh” value came out at 15% with PRP4; 0% in the assay on PYK2; 4% in the assay with QSK; 6% in the assay on RAF1; 16% in the assay with RET; 24% with RIOK1. Also, the “%Inh” value with RIOK2 is listed as 7%; with RIOK3 it was 11%; in the assay with RIPK1, 25%; in the assay on RIPK2 it was 3%.

As for `Cc1cnc(N)c(/C=C/c2cncc(C(=O)NCCc3ccc(Cl)cc3Cl)c2)c1.Cl` [GSK190937], the “%Inh” value with PRP4 amounted to 6%; in the assay on PYK2, 7%; in the assay with QSK it was 9%; in the assay on RAF1 it was 0%; in the assay on RET, 7%; with RIOK1 it was 3%. The “%Inh” value in the assay on RIOK2 was found to be 79%; with RIOK3, 0%; with RIPK1 it was 5%; in the assay on RIPK2 it was 13%.

Regarding `COC(=O)c1cccc(NC(=O)NC2CCN(c3ccnc(Nc4ccc(F)cc4)n3)C2)c1` (stereo not drawn) [GSK1379725], the “%Inh” value is 41% with PRP4; 0% in the assay with PYK2; 6% in the assay with QSK; 4% in the assay with RAF1; 5% in the assay with RET; 10% in the assay on RIOK1. Further, the “%Inh” value with RIOK2, in the assay with RIOK3, with RIPK1 and with RIPK2 was 0% each time.

For the molecule `CNc1cc(-c2ccc3c(N)n[nH]c3c2)nc(N)n1` [GSK2224810], the “%Inh” value with PRP4 was 0%; in the assay on PYK2 it was 0%; in the assay with QSK, 0%; in the assay on RAF1, 0%; in the assay on RET, 35%; in the assay with RIOK1, 84%. Moreover, the “%Inh” value in the assay on RIOK2 was found to be 12%; in the assay with RIOK3 it was 72%; in the assay with RIPK1 it was 3%; with RIPK2 it was 9%.

With `COc1cccc(C2=C(Nc3cc(Cl)c(O)c(Cl)c3)C(=O)NC2=O)c1` [SB-390767], the “%Inh” value is given as 15% in the assay with PRP4; 0% in the assay with PYK2; 5% in the assay with QSK; 6% in the assay with RAF1; 16% in the assay with RET; 28% in the assay with RIOK1. The “%Inh” value came out at 0% in the assay with RIOK2, 0% in the assay on RIOK3, 0% with RIPK1 and 17% in the assay with RIPK2.

For the molecule `Nc1cccc(-c2ccc3c(N)n[nH]c3c2)n1` [GSK2192730], the “%Inh” value in the assay on PRP4 was 12%; with PYK2, 0%; with QSK, 10%; in the assay with RAF1, 0%; in the assay on RET, 0%; in the assay with RIOK1 it was 82%. Besides, the “%Inh” value in the assay on RIOK2 amounted to 34%; in the assay with RIOK3 it was 86%; in the assay on RIPK1, 18%; in the assay on RIPK2 it was 0%.

For the molecule `O=C1NC(=O)C(c2ccc(Cl)cc2)=C1Nc1ccc(O)cc1` [SB-340867], the “%Inh” value in the assay on PRP4 is listed as 8%; in the assay on PYK2 it was 18%; with QSK, 0%; in the assay on RAF1 it was 46%; with RET, 0%; with RIOK1 it was 0%. Moreover, the “%Inh” value with RIOK2, in the assay with RIOK3, in the assay on RIPK1 and in the assay on RIPK2 was 0% each time.

`CC(C)c1ccc(O)cc1Nc1ccnc2ccc(C(F)(F)F)cc12` [GW482059]: the “%Inh” value was found to be 14% with PRP4; 0% with PYK2; 0% with QSK; 0% in the assay with RAF1; 38% in the assay with RET; 29% in the assay with RIOK1. Also, the “%Inh” value was 5% with RIOK2, 0% with RIOK3, 3% in the assay with RIPK1 and 81% with RIPK2.

In the case of `CCn1c(-c2ccccc2)nc2cnccc21` [SB-733416], the “%Inh” value with PRP4 is 7%; with PYK2 it was 20%; with QSK, 9%; in the assay with RAF1, 3%; with RET, 23%; in the assay on RIOK1, 45%. In addition, the “%Inh” value with RIOK2 is on record as 0%; in the assay with RIOK3 it was 0%; in the assay with RIPK1, 0%; with RIPK2, 6%.

`CSc1ccc(-c2nc3n(c2-c2ccncc2)CCC3)cc1` [SKF-105561]: the “%Inh” value with PRP4 amounted to 1%; with PYK2, 0%; in the assay on QSK, 31%; in the assay with RAF1, 0%; with RET, 0%; with RIOK1, 0%. For the same molecule, the “%Inh” value in the assay with RIOK2 amounted to 0%; in the assay on RIOK3, 5%; in the assay with RIPK1 it was 0%; in the assay with RIPK2, 74%.
